From PubChem BioAssay
Calls of active or inactive are those of the source.

What was measured:
[1] = binders of probe aFSTL3 on microarray, primary screen, stem cell growth factor project, biochemical, small-molecule microarray, fluorescence 635/667 (AID 1064); details: higher = more signal;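 also: measures binding of the biotinylated anti-FSTL3 antibody to printed compounds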
[2] = binders from COS7 lysate, DM2A8 probe, primary screen, torsin A project, cell lysate, small-molecule microarray, fluorescence 635/667 (AID 1065); details: higher = more signal, COS7 lysate expressing mutant human TOR1A
[3] = binders of probe aFGF2 on microarray, primary screen, stem cell growth factor project, biochemical, small-molecule microarray, fluorescence 635/667 (AID 1067); details: higher = more signal;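 also: measures binding of biotinylated aFGF2 protein to printed compounds on slides; z-score merges feature fluorescence and signal-to-noise across triplicate slides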
[4] = binders of probe aFGF10 on microarray, primary screen, stem cell growth factor project, biochemical, small-molecule microarray, fluorescence 635/667 (AID 1071); details: higher = more signal;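 also: score merges 667 nm spot intensity and signal to noise from triplicate slides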
[5] = biological target: Neurogenic locus notch homolog protein 2 (Homo sapiens) (UniProt Q04721); experiment: Notch2 binders on small-molecule microarrays, primary screen, biochemical, small-molecule microarray, 635 nm fluorescence, stem cell growth factors (AID 1073); details: Notch2 binding, higher = more signal
[6] = biological target: Pro-neuregulin-1, membrane-bound isoform (Homo sapiens) (UniProt Q02297); experiment: NRG1 binders on small-molecule microarrays, primary screen, psychiatric disease protein project, biochemical, small-molecule microarray, fluorescence 635/667 (AID 1075); details: NRG1 binding, 635 nm fluorescence, higher = more signal;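 also: score combines 667 nm spot fluorescence with signal to noise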
Chain of Pro-neuregulin-1, membrane-bound isoform (Homo sapiens) (Q02297 whole entry, looked up, the tested form may be a part, canonical isoform): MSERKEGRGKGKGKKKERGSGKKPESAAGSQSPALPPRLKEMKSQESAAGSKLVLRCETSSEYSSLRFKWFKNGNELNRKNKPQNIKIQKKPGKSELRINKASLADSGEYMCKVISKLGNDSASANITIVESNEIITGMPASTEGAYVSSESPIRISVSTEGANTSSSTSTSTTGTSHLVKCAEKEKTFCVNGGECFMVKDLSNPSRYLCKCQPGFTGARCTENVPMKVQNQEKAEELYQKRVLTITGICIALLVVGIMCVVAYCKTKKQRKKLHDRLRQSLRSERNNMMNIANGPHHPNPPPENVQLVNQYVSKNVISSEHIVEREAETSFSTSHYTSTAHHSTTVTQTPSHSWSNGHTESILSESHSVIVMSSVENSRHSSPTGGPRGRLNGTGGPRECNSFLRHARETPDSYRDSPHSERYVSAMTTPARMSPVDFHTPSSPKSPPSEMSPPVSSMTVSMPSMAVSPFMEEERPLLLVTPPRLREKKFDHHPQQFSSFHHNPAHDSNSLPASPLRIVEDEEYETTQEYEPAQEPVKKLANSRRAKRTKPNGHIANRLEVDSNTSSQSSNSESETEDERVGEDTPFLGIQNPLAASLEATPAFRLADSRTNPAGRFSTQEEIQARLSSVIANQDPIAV

[7] = tested on: Neuregulin-1 EGF-like domain; experiment: binders of neuregulin-1 EGF-like domain, primary screen, biochemical, small-molecule microarray, 635 nm fluorescence (AID 1081); details: small-molecule microarray binding, higher = more signal;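 also: binding of the protein to compounds printed on small-molecule microarray slides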
[8] = FRG1 promoter luciferase signal modulators, primary screen, FRG1 inhibition for FSHD, cell-based, C2C12 myotubes, firefly/Renilla luciferase, luminescence (AID 1084); details: higher = more signal, called active from +8 up or from −8 down
[9] = binders of probe aFST on microarray, primary screen, stem cell growth factor project, biochemical, small-molecule microarray, fluorescence 635/667 (AID 1086); details: higher = more signal;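 also: score merges 667 nm fluorescence with signal-to-noise of each printed compound spot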
[10] = binders of probe aHhip on microarray, primary screen, stem cell growth factor project, biochemical, small-molecule microarray, fluorescence 635/667 (AID 1087); details: higher = more signal;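 also: score merges spot fluorescence at 667nm with spot signal to noise ratio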
[11] = tested on: PRMT1 (protein arginine N-methyltransferase 1); experiment: PRMT1 binders on small-molecule microarrays, primary screen, biochemical, small-molecule microarray, 635 nm fluorescence (AID 1088); details: small-molecule microarray binding, higher = more signal;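 also: binding of Prmt1 protein to compounds spotted on small-molecule microarray slides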
[12] = yeast growth modulation, basal conditions, primary screen, YJM789 clinical isolate, OD600, 24 h (AID 1089);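 also: growth of clinical yeast isolate S. cerevisiae YJM 789 seeded 1000 cells per well; test concentration not given here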; details: S. cerevisiae YJM789 growth, higher = more signal, called active from +8 up or from −8 down
[13] = fission yeast growth modulation, primary screen, strain 972, OD600, 24 h, no modulator (AID 1090);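 also: basal condition with compound alone and no growth modifier present; test concentration not given here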; details: S. pombe 972 growth, higher = more signal, called active from +8 up or from −8 down
[14] = S. cerevisiae growth modulation with rapamycin, primary screen, strain BY4716, OD600, 96 h (AID 1091); details: higher = more signal, called active from +8 up or from −8 down; also: test concentration not given here
[15] = biological target: Torsin-1A-interacting protein 2 (Homo sapiens) (UniProt Q8NFQ8); experiment: LULL1 binders on small-molecule microarray, primary screen, cell lysate, human LULL1 lysate, 635/667 nm fluorescence (AID 1092); details: hLULL1 lysate binding, 635 nm fluorescence, higher = more signal;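 also: probe is lysate of COS7 cells overexpressing human LULL1; score merges per-feature 667 nm fluorescence with signal-to-noise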
Chain of Torsin-1A-interacting protein 2 (Homo sapiens) (Q8NFQ8 whole entry, looked up): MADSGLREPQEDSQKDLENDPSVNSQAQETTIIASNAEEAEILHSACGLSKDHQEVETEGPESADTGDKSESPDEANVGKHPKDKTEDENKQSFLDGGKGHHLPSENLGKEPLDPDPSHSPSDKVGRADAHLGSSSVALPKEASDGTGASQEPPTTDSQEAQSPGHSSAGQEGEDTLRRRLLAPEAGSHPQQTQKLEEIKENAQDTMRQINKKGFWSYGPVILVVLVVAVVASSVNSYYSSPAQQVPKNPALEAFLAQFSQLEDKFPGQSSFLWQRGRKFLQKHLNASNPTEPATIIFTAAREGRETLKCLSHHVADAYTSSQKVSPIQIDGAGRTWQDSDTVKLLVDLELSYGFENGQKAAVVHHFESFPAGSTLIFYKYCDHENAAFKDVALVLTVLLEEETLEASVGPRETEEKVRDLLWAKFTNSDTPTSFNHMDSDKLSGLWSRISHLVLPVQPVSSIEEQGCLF

[16] = E. coli growth modulation, two-sided OD650, primary screen, E. coli filamentation project, strain DRC41, 24 h (AID 1093); details: OD650, 24 h, higher = more signal, called active from +8 up or from −8 down;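 also: MC1000 strain lacking acrAB efflux and sulA so SOS filamentation is blocked; test concentration not given here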
[17] = small-molecule microarray binders of probe aLefty2, primary screen, biochemical, biotinylated probe, 635/667 nm fluorescence (AID 1094); details: higher = more signal;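 also: score merges spot fluorescence near 667 nm with spot signal-to-noise ratio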
[18] = tested on: Noggin (protein binding on small-molecule microarray); experiment: Noggin binders on small-molecule microarray, primary screen, biochemical, 635/667 nm fluorescence (AID 1095); details: 635 nm fluorescence, higher = more signal;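 also: score merges 667 nm feature fluorescence with signal to noise over triplicate slides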
[19] = biological target: Neurogenic locus notch homolog protein 3 (Homo sapiens) (UniProt Q9UM47); experiment: NOTCH3 binders on small-molecule microarray, primary screen, biochemical, 635/667 nm fluorescence (AID 1096); details: NOTCH3 binding, 635 nm fluorescence, higher = more signal
Chain of Neurogenic locus notch homolog protein 3 (Homo sapiens) (Q9UM47 whole entry, looked up): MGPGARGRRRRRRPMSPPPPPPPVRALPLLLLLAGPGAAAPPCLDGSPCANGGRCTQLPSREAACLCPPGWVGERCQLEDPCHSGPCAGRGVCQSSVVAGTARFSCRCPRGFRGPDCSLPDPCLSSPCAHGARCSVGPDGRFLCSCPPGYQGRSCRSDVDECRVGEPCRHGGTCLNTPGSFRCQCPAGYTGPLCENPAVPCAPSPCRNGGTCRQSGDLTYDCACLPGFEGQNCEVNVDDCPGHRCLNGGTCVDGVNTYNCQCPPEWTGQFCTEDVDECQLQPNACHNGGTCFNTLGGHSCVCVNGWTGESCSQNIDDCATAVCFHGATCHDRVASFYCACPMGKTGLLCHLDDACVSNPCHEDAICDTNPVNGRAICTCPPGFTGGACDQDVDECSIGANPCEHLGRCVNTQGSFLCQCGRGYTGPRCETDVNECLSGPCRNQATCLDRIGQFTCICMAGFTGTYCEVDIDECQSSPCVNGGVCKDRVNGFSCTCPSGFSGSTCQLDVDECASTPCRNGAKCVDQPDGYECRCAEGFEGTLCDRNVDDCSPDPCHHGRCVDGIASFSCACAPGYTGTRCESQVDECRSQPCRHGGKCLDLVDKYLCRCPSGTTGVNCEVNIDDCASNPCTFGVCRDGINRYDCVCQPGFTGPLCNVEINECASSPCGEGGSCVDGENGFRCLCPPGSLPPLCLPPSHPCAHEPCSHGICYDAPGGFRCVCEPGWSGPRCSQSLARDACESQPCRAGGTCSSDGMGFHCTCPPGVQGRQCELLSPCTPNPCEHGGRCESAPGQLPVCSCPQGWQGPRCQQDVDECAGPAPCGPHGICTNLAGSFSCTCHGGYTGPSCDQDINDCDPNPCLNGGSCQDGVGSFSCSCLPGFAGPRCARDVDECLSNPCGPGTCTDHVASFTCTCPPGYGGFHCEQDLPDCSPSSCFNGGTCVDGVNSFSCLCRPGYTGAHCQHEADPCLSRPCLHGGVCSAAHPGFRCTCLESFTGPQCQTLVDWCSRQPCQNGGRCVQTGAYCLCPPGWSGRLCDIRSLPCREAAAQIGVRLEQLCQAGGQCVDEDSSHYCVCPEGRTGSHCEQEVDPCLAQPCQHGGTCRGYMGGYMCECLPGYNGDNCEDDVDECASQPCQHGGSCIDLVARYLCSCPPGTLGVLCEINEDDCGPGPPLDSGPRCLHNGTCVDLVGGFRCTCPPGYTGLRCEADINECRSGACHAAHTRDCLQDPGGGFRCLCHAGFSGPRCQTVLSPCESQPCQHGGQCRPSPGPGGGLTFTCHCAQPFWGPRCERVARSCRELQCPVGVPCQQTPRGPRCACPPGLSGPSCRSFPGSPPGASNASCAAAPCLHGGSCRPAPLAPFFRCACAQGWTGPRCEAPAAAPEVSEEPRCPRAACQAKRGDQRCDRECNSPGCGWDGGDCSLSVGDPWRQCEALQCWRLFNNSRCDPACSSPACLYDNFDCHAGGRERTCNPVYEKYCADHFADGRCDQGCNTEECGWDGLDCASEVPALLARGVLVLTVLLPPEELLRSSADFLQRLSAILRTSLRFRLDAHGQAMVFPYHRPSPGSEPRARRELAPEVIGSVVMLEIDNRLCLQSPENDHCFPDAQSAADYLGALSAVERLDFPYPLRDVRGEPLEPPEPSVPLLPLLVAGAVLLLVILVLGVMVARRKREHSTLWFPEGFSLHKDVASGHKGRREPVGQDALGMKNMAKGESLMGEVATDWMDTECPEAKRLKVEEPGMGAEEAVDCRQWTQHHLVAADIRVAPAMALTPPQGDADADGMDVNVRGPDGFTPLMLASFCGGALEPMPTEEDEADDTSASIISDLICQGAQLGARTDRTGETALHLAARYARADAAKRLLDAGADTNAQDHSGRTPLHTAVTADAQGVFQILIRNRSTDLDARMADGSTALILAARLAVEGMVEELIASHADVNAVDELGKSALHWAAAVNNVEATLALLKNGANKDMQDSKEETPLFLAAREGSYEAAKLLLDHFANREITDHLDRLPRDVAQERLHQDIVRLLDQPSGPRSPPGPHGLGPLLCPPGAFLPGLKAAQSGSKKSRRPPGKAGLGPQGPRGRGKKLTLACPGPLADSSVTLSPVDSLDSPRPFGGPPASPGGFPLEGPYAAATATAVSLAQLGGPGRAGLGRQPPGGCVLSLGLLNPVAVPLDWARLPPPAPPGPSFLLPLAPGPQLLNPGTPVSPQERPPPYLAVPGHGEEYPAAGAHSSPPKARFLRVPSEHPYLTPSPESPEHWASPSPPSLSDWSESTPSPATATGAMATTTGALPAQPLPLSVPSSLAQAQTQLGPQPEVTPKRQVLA

[20] = small-molecule microarray binders of probe aEGFR, primary screen, biochemical, biotinylated probe, 635/667 nm fluorescence (AID 1097); details: higher = more signal;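 also: probe is a biotinylated anti-EGFR antibody binding compounds printed on slides; score combines fluorescence near 667 nm and signal to noise of each spot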

Compound | composite z-score [1] | composite z-score [2] | composite z-score [3] | composite z-score [4] | composite z-score [5] | composite z-score [6] | composite z-score [7] | z-score [8] | composite z-score [9] | composite z-score [10] | composite z-score [11] | z-score [12] | z-score [13] | z-score [14] | composite z-score [15] | z-score [16] | composite z-score [17] | composite z-score [18] | composite z-score [19] | composite z-score [20]
COC(OC)[C@@H](C)[C@H](OC)[C@@H](C)[C@H](OC)c1ccccc1 | -0.405 | 0.594 | -0.138 | 0.238 | -0.0257 | -0.445 | -0.561 | -0.406 (inactive) | -0.0188 | -0.0645 | -0.478 | -1.94 (inactive) | -0.656 (inactive) | -0.213 (inactive) | -1.37 | 0.17 (inactive) | 0.308 | 0.467 | 0.181 | -0.117
CC(C)CON=C1[C@H]2CCn3c(=O)n(C)c(=O)n3[C@H]2[C@H](O)[C@@H]2O[C@H]12 | -0.553 | -0.0908 | -0.136 | 0.469 | 0.493 | 0.288 | 0.157 | -0.0014 (inactive) | -0.0694 | 0.0505 | -0.117 | 0.0116 (inactive) | -0.08 (inactive) | -0.6 (inactive) | -0.0761 | 0.253 (inactive) | -0.112 | 0.757 | 0.861 | 0.006
CC(C)[C@@H](OCc1ccccc1)[C@H](C)C=NO[C@H](C)c1cn([C@@H]2COC[C@H]2O)nn1 | -0.478 | 0.402 | -0.0262 | 0.281 | 0.794 | -0.0746 | 1.07 | 0.476 (inactive) | -0.0844 | 0.165 | 1.55 | -1.02 (inactive) | -0.121 (inactive) | 0.0703 (inactive) | 1.28 | 1.13 (inactive) | -0.162 | 0.871 | 0.968 | -0.0111
CO[C@@H]1C=CCC(=O)N[C@@H](C)C(=O)OC[C@@H](OC)[C@H](C)C=CCC(=O)OC[C@H]1C | -0.596 | 2.23 | -0.116 | -0.631 | -0.88 | -0.503 | 0.233 | -0.163 (inactive) | -0.045 | 0.0373 | 1.37 | -0.563 (inactive) | -0.832 (inactive) | -0.333 (inactive) | -1.33 | 0.615 (inactive) | -0.124 | 1.89 | 0.312 | -0.0357
C#CCCCON=C1C[C@@H](O)[C@@H](O)[C@@H]2[C@@H]3C(=O)N(C[C@@H]4CCCO4)C(=O)[C@@H]3CC[C@H]12 | -0.444 | 0.368 | -0.168 | 0.188 | 0.53 | 0.43 | 0.475 | 0.164 (inactive) | 0.0653 | -0.353 | 0.81 | 0.426 (inactive) | 0.775 (inactive) | 0.749 (inactive) | 1.22 | 0.397 (inactive) | -0.134 | 0.463 | 0.607 | -0.0828
O=C1[C@H]2[C@H]3[C@H](O)[C@H](O)CC(=NOC[C@@H](O)COCc4ccco4)[C@@H]3CC[C@H]2C(=O)N1Cc1ccc2c(c1)OCO2 | -0.622 | 2.39 | -0.292 | -0.738 | -0.541 | -0.285 | 1.1 | -0.196 (inactive) | -0.0769 | 0.2 | 1.4 | 0.421 (inactive) | 0.674 (inactive) | 0.463 (inactive) | -0.689 | 2.06 (inactive) | -0.172 | 1.17 | -0.177 | -0.0177
COC(=O)CC=C[C@@H](C)[C@@H](C=NOC[C@@H](O)[C@H]1O[C@@H]2OC(C)(C)O[C@@H]2[C@H]1O)OC | 0.354 | 0.937 | -0.0996 | 0.197 | 0.427 | -0.0348 | 0.205 | 0.195 (inactive) | -0.456 | 0.221 | 0.297 | 0.439 (inactive) | 0.429 (inactive) | 0.303 (inactive) | 0.31 | -0.125 (inactive) | -0.183 | 0.505 | 0.845 | 0.0536
CCc1cc2c(nc1CC)CCN(CCC(C)=NO[C@@H]1O[C@H](COC(C)=O)[C@@H](OC(C)=O)[C@H](OC(C)=O)[C@H]1OC(C)=O)C2 | -0.191 | 0.905 | 0.0333 | 0.928 | 0.839 | 0.408 | 0.996 | 1.05 (inactive) | 0.365 | -0.0994 | 1.55 | -0.149 (inactive) | -0.35 (inactive) | 0.143 (inactive) | 0.809 | -0.551 (inactive) | -0.0271 | 1.06 | 1.1 | 0.131
CCOC(=O)[C@H](Cc1ccccc1)NC(=O)CCC1CC(OC(=O)NCCc2ccc(F)cc2)CC2(CCCC(COC(=O)NCc3cccc(C(F)(F)F)c3)O2)O1 (stereo not given in full) | -0.334 | 0.0606 | 0.0102 | 0.758 | 1.49 | 1.28 | 1.05 | -0.342 (inactive) | 0.332 | -0.121 | 1.45 | 0.563 (inactive) | 0.106 (inactive) | 0.029 (inactive) | 2.9 | 0.468 (inactive) | -0.0008 | 0.832 | 1.11 | 0.12
COC(=O)[C@@H]1CC[C@H](C)[C@@H](c2ccc(Br)cc2)N1C[C@H](O)CN=[N+]=[N-] | -0.0566 | 0.143 | -0.0925 | 0.171 | -0.0324 | 0.374 | -0.0594 | 0.348 (inactive) | -0.193 | 0.478 | -0.164 | -0.209 (inactive) | -4.62 (inactive) | -2.03 (inactive) | 0.512 | 0.449 (inactive) | -0.181 | -0.133 | -0.0269 | -0.139
